Laboratory results: PubChem BioAssay (NCATS)
Inconclusive results are not listed. Calls of active or inactive are those of the source. Unless noted, the call rests on the fitted dose curve; in most records, active means well fitted curve in the direction sought with a large enough effect; inconclusive means small, poorly fitted or top-dose-only effect, or another doubt; inactive means no such curve, though single readings can be large; an effect the other way counts as inactive or inconclusive.

Tests used:
[1] = qHTS profiling of the MIPE4 collection as inhibitors of Plasmodium falciparum (3D7) proliferation (AID 743344; call rule not given here;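 further: scaled between DMSO vehicle wells and 0.29 µM artemisinin as full inhibition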); conditions: P. falciparum 3D7 in erythrocytes, SYBR Green DNA fluorescence, 72 h; at 28.5 µM unless noted
How it was run: (§1)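 Erythrocytes infected with P. falciparum (0.3% parasitemia, 2.5% hematocrit) incubated with compounds 72 h at 37 C, 5% CO2. Lysis with saponin/Triton buffer containing SYBR Green I, overnight at room temperature in the dark; DNA fluorescence (485/535 nm) normalised to 0.29 uM artemisinin and DMSO.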

[2] = qHTS profiling of the MIPE4 collection as inhibitors of Plasmodium falciparum (DD2) proliferation (AID 743345; call rule not given here); conditions: P. falciparum Dd2 in erythrocytes, SYBR Green DNA, 72 h; at 28.5 µM unless noted
How it was run: as §1

[3] = qHTS profiling of the MIPE4 collection as inhibitors of Plasmodium falciparum (DD2) proliferation (Rep 2) (AID 743346; call rule not given here); conditions: P. falciparum Dd2 in erythrocytes, SYBR Green DNA, 72 h; at 28.5 µM unless noted
How it was run: as §1

[4] = qHTS profiling of the MIPE4 collection as inhibitors of Plasmodium falciparum (HB3) proliferation (AID 743347; call rule not given here;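 further: plate controls were DMSO vehicle wells for no effect and artemisinin wells for full effect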); conditions: P. falciparum HB3 in erythrocytes, SYBR Green DNA, 72 h; at 28.5 µM unless noted
How it was run: as §1

[5] = High-throughput drug toxicity screening in the BPDCN cell line Gen2.2 (AID 1224824; call rule not given here;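 further: cells exposed to compounds for 48 h before reading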); conditions: Gen2.2 BPDCN cells; at 45.8 µM (top of the series) unless noted
How it was run: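 CellTiter-Glo luminescence read after 48 h compound exposure at 37 C defines viability; percent activity set with DMSO as 100% and bortezomib (9.2 uM final) as 0%. 500 exponentially growing cells per well, RPMI plus 10% FBS.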

[6] = High-throughput drug toxicity screening in the BPDCN cell line Cal-1 (AID 1224825; call rule not given here); conditions: Cal-1 BPDCN cell viability, qHTS; at 45.8 µM (top of the series) unless noted
How it was run: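 Cal-1 cells, 500 per well in phenol-red-free RPMI with 10% FBS, exposed to compounds for 48 hours at 37C, 5% CO2. Viability read by CellTiter-Glo luminescence; percent activity normalized to DMSO (100%) and 9.2 uM bortezomib final (0%).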

[7] = qHTS assay for measurement of the activity of small molecule inhibitors on Zika virus induced Caspase-3 activity in human iPSC derived neural progenitor cells (hNPCs) (AID 1224857); further: % of control where 0% means no effect; nearly all actives have a fitted effect of over 65% in size
How it was run: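 In medium with heparin 2 ug/ml and cyclopamine 2 uM, hNPCs (350 cells/well) received compound for one hour and then Zika virus at 2 FFU/cell; caspase activity was measured by Caspase-Glo 3/7 luminescence 6 h post-infection.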

[8] = qHTS assay for measurement of the activity of small molecule inhibitors on Zika virus induced Caspase-3 activity in human astrocytoma cells (AID 1224859);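 further: plate controls were ZIKV-infected untreated cells for no effect and uninfected cells for full effect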
How it was run: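 A cell-based luminescent caspase-3/7 assay used SNB-19 cells infected with ZIKV (2 FFU/cell) for 6 h following 1 h compound pretreatment.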

[9] = qHTS Screen of the MIPE 4.0 Collection Against Ewings Sarcoma (RDES) (AID 1259252); further: nearly all actives have a fitted effect of over 35% in size; further: potency means the concentration at half of the fitted maximal effect
How it was run: (§2)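 Log-phase cells in RPMI with 5% FBS attached for 4 h, then received compounds as a titration for 48 h at 37C, 5% CO2. Viability was read by CellTiter-Glo luminescence and normalized to DMSO and no-cell wells.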

[10] = qHTS Screen of the MIPE 4.0 Collection Against Ewings Sarcoma (TC71) (AID 1259253); further: nearly all actives have a fitted effect of over 40% in size; further: potency means the concentration at half of the fitted maximal effect
How it was run: as §2

[11] = qHTS Screen of the MIPE 4.0 Collection Against Ewings Sarcoma (EW8) (AID 1259255); further: nearly all actives have a fitted effect of over 35% in size; further: potency means the concentration at half of the fitted maximal effect;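 on viability: 100% = DMSO-treated cells and 0% = medium-only wells without cells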
How it was run: as §2

[12] = qHTS Screen of the MIPE 4.0 Collection Against Ewings Sarcoma (TC32) (AID 1259256); further: nearly all actives have a fitted effect of over 45% in size; further: potency means the concentration at half of the fitted maximal effect
How it was run: as §2

[13] = qHTS assay to identify small molecule inhibitors of chordoma cells - UCH-1 (AID 1259355); further: on the % scale 0 is the no-effect control and ±100 the full control effect; nearly all actives have a fitted effect of over 55% in size
How it was run: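 Cells (800/well) were seeded and left overnight at 37 C, 5% CO2, then treated with drugs at 15 concentrations plus a combination mix of auranofin, camptothecin, doxorubicin, rubitecan and topotecan. Viability after 48hr was read by CellTiter-Glo luminescence.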

[14] = qHTS Assay for Identifying Gametocytocidal Compounds (AID 743244);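 further: on the % scale 0 is the no-effect control and ±100 the full control effect; actives lower the fluorescent signal which means gametocytes are killed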; conditions: P. falciparum 3D7 stage III-V gametocytes, alamarBlue, 72 h; max response: stronger effect = lower value
How it was run: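 In this qHTS viability screen, late-stage 3D7 gametocytes are incubated with compound for 72 h, then with alamarBlue for 24 h; reduced resorufin fluorescence marks killing.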

[15] = qHTS profiling for inhibitors of Plasmodium falciparum (3D7) proliferation (AID 743322; call rule not given here;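 further: infected erythrocytes exposed to compound for 72 h before lysis; 100% = DMSO vehicle wells and 0% = 0.29 µM artemisinin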); conditions: P. falciparum 3D7 proliferation; at 28.7 µM (top of the series)
How it was run: as §1

[16] = qHTS profiling for inhibitors of Plasmodium falciparum (DD2) proliferation (AID 743323; call rule not given here); conditions: lower = more inhibition; at 28.7 µM (top of the series)
How it was run: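 1536-well qHTS; infected RBCs 0.3% parasitemia/2.5% Hct final; cpd 72 h 37 C 5% CO2; lysis buffer + SYBR Green I, o/n RT dark; FI 485/535; norm. to 0.29 uM artemisinin and DMSO, plate-stack corrected.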

[17] = qHTS profiling for inhibitors of Plasmodium falciparum (HB3) proliferation (AID 743324); conditions: Plasmodium falciparum HB3 blood-stage proliferation; at 28.7 µM (top of the series);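 further: 100% = DMSO vehicle wells and 0% = artemisinin-treated control wells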
How it was run: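 P. falciparum HB3 grown in erythrocytes (0.3% parasitemia, 2.5% hematocrit final) with compound for 72 h at 37 C, 5% CO2. Parasite DNA detected by SYBR Green after saponin/triton lysis overnight; normalized to 0.29 uM artemisinin and DMSO.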

Structure (SMILES)	parasite growth, % of DMSO control [1] [%]	parasite growth remaining, % of DMSO control (lower = more inhibition) [2] [%]	parasite growth, % of control (lower = inhibition) [3] [%]	growth, % of control [4] [%]	cell viability, % of control (lower = more cytotoxic) [5] [%]	viability (% of control) [6] [%]	Potency [7]	Potency [8]	Potency [9]	Potency [10]	Potency [11]	Potency [12]	Potency [13]	max response [14]	remaining parasite growth % (stronger effect = lower value) [15] [%]	activity, percent of control [16] [%]	remaining proliferation (% of control), lower = more inhibition [17] [%]
CCC(=O)O[C@]1(C(=O)SCF)[C@H](C)C[C@H]2[C@@H]3C[C@H](F)C4=CC(=O)C=C[C@]4(C)[C@@]3(F)[C@@H](O)C[C@@]21C	47.5	86.3	44.9	87.8	84.3	52.2	inactive	inactive	16.6 µM (active)	inactive	inactive	inactive	inactive				
NS(=O)(=O)c1cc2c(cc1Cl)NC(C(Cl)Cl)NS2(=O)=O (centres undefined)	84.2	86.3	65	60.5	43.4	94.1	inactive	inactive	inactive	inactive	inactive	inactive	inactive	6.12% (inactive)			
O=C(O)c1cn(C2CC2)c2cc(N3CCNCC3)c(F)cc2c1=O	75.2	85.5	67.8	76.4	138	103	inactive	inactive	inactive	inactive	inactive	inactive	inactive	4.49% (inactive)	95	90.7	92.1
COC(=O)Nc1nc2ccc(C(=O)c3ccccc3)cc2[nH]1	61.1	97.7		84.4	176	22	inactive	inactive	0.662 µM (active)	1.48 µM (active)	0.526 µM (active)	0.418 µM (active)	inactive	-6.13% (inactive)			
O=c1oc2c(O)c(O)cc3c(=O)oc4c(O)c(O)cc1c4c23	4.91	7.22	5.89	6.72	225	131	inactive	inactive	inactive	inactive	inactive	inactive	inactive	10.2% (inactive)			
CCC(C)(C)c1ccc(CC(C)CN2C[C@@H](C)O[C@@H](C)C2)cc1 (some centres undefined)	17.4	82.2	39	26.4	129	108	inactive	inactive	inactive	inactive	inactive	inactive	inactive	21.2% (inactive)			
CN(CCOc1ccc(CC2SC(=O)NC2=O)cc1)c1ccccn1 (centres undefined)	98.7	93.4	95.7	60.7	101	107	inactive	inactive	6.62 µM (active)	10.5 µM (active)	inactive	inactive	inactive	11.4% (inactive)			
